These results are taken from PubChem BioAssay (Tox21).

“And” between values parts separate entries of the source, which are not always exact repeats. Equal values may be shown once. Inconclusive results are not listed. More than one record can exist for a structure, and the calls need not agree. The source made the active and inactive calls. Unless noted, calls come from the whole dose curve; as a rule, active = well fitted curve in the direction sought with a large enough effect in the repeat runs; inconclusive = weak or mixed curves; inactive = no such curve, though single readings can be large; an effect the other way counts as inactive or inconclusive.

The target in experiment [1] is Nuclear receptor subfamily 1 group I member 3 (Homo sapiens) (UniProt Q14994). Description: qHTS assay to identify small molecule antagonists of the constitutive androstane receptor (CAR) signaling pathway (AID 1224838). Note: nearly all actives have a fitted effect of over 40% in size. Note: potency is the fitted concentration of half-maximal effect. The essentials: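 CITCO-stimulated (50 nM final) HepG2 cells stably transfected with hCAR and CYP2B6-2.2kb luciferase were exposed to compounds at 15 concentrations for 24 h at 37 C/5% CO2. A luciferase reagent was added and luminescence recorded after 30 min.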

Experiment [2] has the same target. Put plainly: qHTS assay to identify small molecule agonists of the constitutive androstane receptor (CAR) signaling pathway (AID 1224839).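 For activation: HepG2 cells stably carrying human CAR and a CYP2B6 luciferase reporter; series mostly up to about 92 µM.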 Note: nearly all actives have a fitted effect of over 15% in size. Note: potency is the fitted concentration of half-maximal effect. The essentials: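 Luminescence read-out (ONE-Glo, 30 min, room temperature) from double-stable HepG2-CYP2B6-hCAR cells exposed 24 h to 15-point compound series in presence of 0.75 uM PK11195 final.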
Experiment [3] is described as follows: qHTS assay to identify small molecule antagonists of the estrogen related receptor signaling pathway with the pleiotropic PPARgamma coactivator (PGC) from Tox21 10K library - cell viability counter screen (AID 1224840; active = well fitted cell-killing curve with a large enough effect in the repeat runs, not every such curve was filed as active; note: nearly all actives have a fitted effect of over 40% in size; note: potency is the fitted concentration of half-maximal effect). The essentials:
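Viability counter screen, PGC/ERR cells: 17.5 h compound exposure at 37 C, CellTiter-Fluor fluorescence endpoint.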

The nature of experiment [4]: qHTS assay to identify small molecule antagonists of the estrogen related receptor signaling pathway with the pleiotropic PPARgamma coactivator (PGC) from Tox21 10K library (AID 1224841; call rule not given here; note: actives are mostly falling curves and most rising ones were filed inactive; nearly all actives have a fitted effect of over 50% in size; note: potency is the fitted concentration of half-maximal effect). The essentials:
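In the PGC/ERR line, DMSO solutions of test chemicals are pin-delivered to 2,000 cells/well six hours after dispensing. Following eighteen hours' incubation, One-Glo reagent is added and luminescence recorded.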

A short description of experiment [5]: qHTS assay to identify small molecule agonists of the estrogen related receptor signaling pathway with the pleiotropic PPARgamma coactivator (PGC) from Tox21 10K library (AID 1224842). Note: nearly all actives have a fitted effect of over 15% in size. The essentials: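 PGC/ERR reporter cells (NTP line) were seeded 2,000 per well, rested 6 h at 37 C/5% CO2, then pin-dosed with compounds in DMSO for 18 h at 37 C; luciferase read by One-Glo luminescence after 30 min at room temperature.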

Experiment [6] deals with Thyrotropin receptor (Homo sapiens) (UniProt P16473). Put plainly: qHTS assay to identify small molecule agonists of the thyroid stimulating hormone receptor (TSHR) signaling pathway (AID 1224843; calls by dose curve; note: nearly all actives have a fitted effect of over 45% in size; note: potency is the fitted concentration of half-maximal effect). The essentials: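 Compounds are titrated over 15 concentrations, in triplicate, onto TSHR-HEK293 cells seeded at 800/well. Plates sit 30 min at room temperature before cAMP-d2 and anti-cAMP cryptate are added; signal is read after a further hour.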

The nature of experiment [7]: qHTS assay to identify small molecule agonists of the hypoxia (HIF-1) signaling pathway - cell viability counter screen (AID 1224844; calls by dose curve; note: nearly all actives have a fitted effect of over 50% in size). In a few lines:
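Same wells as the HIF-1 reporter screen; ME-180 cells carrying HRE-bla, 17 hr treatment at 37C; CellTiter-Glo luminescence read after 30 min at room temperature.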

Experiment [8] can be described thus: qHTS assay to identify small molecule agonists of H2AX (AID 1224845; active = well fitted activation curve with a large enough effect in the signal ratio in the repeat runs, not every such curve was filed as active; the % refers to the signal ratio). In a few lines:
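Wild-type CHO-K1 cells plated overnight, then exposed 3 hr at 37C to compounds at 15 concentrations (0.76% DMSO). Lysed, then HTRF anti-pH2AX(S139)-cryptate/anti-H2AX-d2 detection after 24 hr at room temperature; emissions 665 and 620 nm.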

A short description of experiment [9]: qHTS assay to identify small molecule agonists of the hypoxia (HIF-1) signaling pathway (AID 1224846; active = well fitted activation curve with a large enough effect in the signal ratio in the repeat runs, not every such curve was filed as active; the % refers to the signal ratio). The essentials:
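In ME-180 cells bearing an HRE-bla construct, 17 h treatment with DMSO-dissolved compounds at 37C was followed by CCF4-AM loading to quantify reporter induction.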

Experiment [10] is described as follows: qHTS assay to identify small molecule agonists of H2AX - cell viability counter screen (AID 1224847; calls by dose curve; note: nearly all actives have a fitted effect of over 30% in size; note: potency is the fitted concentration of half-maximal effect). In a few lines: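 CHO-K1 wt, 1000 cells/well, o/n 37C; cpds 15 conc, 3 h 37C, 0.76% DMSO; CellTiter-Glo, 30 min RT, luminescence.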
% is set by controls: 0 for no effect and ±100 for the full control effect.

Thyrotropin receptor (Homo sapiens), sequence (P16473 whole entry, looked up): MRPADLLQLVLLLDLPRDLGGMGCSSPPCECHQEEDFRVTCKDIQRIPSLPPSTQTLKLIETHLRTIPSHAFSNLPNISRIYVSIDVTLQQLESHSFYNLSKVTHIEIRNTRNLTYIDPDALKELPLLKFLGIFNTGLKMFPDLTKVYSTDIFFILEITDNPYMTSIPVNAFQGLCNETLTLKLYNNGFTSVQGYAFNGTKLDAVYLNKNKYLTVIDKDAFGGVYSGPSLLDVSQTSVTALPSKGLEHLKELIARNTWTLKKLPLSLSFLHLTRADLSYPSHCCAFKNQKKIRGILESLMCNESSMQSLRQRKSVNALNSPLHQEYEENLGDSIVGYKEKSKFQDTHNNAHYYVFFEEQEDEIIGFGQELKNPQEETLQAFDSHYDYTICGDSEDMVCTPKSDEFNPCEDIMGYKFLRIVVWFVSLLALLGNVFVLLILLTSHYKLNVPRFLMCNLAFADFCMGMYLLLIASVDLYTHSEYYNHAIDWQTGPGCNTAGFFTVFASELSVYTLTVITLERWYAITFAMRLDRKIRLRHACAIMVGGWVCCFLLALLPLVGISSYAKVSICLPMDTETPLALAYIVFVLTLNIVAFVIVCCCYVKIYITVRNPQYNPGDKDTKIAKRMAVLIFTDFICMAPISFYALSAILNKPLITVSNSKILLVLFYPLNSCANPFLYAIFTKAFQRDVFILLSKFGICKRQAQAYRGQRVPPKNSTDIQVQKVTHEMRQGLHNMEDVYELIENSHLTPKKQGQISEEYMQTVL
Nuclear receptor subfamily 1 group I member 3 (Homo sapiens), sequence (Q14994 whole entry, looked up): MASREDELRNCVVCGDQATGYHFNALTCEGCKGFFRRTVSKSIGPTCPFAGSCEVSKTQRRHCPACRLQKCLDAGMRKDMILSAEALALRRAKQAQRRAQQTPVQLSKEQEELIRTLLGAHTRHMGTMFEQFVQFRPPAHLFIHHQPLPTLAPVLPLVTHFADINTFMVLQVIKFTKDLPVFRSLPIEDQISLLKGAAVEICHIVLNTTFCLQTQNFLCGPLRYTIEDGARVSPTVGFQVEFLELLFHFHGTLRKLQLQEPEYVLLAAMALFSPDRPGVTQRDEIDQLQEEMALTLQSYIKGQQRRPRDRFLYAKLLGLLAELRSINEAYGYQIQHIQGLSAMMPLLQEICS

Turning to `COS(C)(=O)=O`, the Potency result in experiment [1], in experiment [2], in experiment [3], in experiment [6], in [7] and in experiment [8] was “inactive” throughout. In addition, the Potency entry in experiment [10] is “inactive”. In experiment [4], the Potency is 35.7 µM (active) and inactive. The outcome in experiment [5] and in [9] was inactive.

Consider `CCCCCC1=CCCC1=O`, for which the Potency result in experiment [1], in [2], in experiment [3], in experiment [6], in [7] and in experiment [8] was “inactive” each time. Further, the result in [9] was inactive.

On to `CSCCC=O`, for which the Potency result in experiment [1], in experiment [2], in experiment [3], in experiment [4], in experiment [7] and in experiment [8] was “inactive” each time. For the same molecule, in experiment [10], the Potency entry is “inactive”. Moreover, the molecule was classed as inactive in experiment [5] and in experiment [9].

`CC[C@H](C)C(=O)O[C@H]1C[C@@H](C)C=C2C=C[C@H](C)[C@H](CC[C@@H]3C[C@@H](O)CC(=O)O3)[C@H]21`: the Potency entry in [1], in [2], in experiment [4], in [6], in experiment [7] and in [8] was “inactive” each time. The Potency in experiment [3] is 69.6 µM (active) and inactive; in [10] it was 115 µM (active) and inactive. The call in experiment [5] and in [9] was inactive.

With `CCC(O)OC(O)CC` (stereo not given), the Potency result in experiment [1], in experiment [2], in experiment [3], in experiment [4], in experiment [6] and in experiment [7] was “inactive” throughout. Further, the Potency result in [8] and in experiment [10] was “inactive” throughout. The molecule was called inactive in experiment [5] and in [9].

For the molecule `CC(=O)CC(=O)Nc1ccccc1C`, the Potency result in [1], in [2], in [3], in experiment [4], in experiment [7] and in experiment [8] was “inactive” throughout. Further, in experiment [10], the Potency result was “inactive”. The result in experiment [5] and in [9] was inactive. Moreover, in experiment [6], the Potency is 9.8 µM (active) and inactive.

For the molecule `NNc1nncc2ccccc12`, the Potency entry in experiment [1], in experiment [7] and in experiment [10] was “inactive” in each case. Also, the Potency in [2] is 12.2 µM (active). The activation in experiment [2] was 12.7% [at 19 µM] (inactive); in experiment [6], -1.13% [at 19 µM] (inactive). Also, the viability change, negative = cytotoxic in [3] is 3.22% [at 19 µM] (inactive). In experiment [8], the activation (H2AX phosphorylation) was 1% [at 31.6 µM] (inactive).

Consider `CCCCC(CC)CO` (stereo not given), for which the Potency entry in experiment [1], in [2], in experiment [3], in experiment [6], in experiment [7] and in experiment [8] was “inactive” in each case. Moreover, the call in experiment [9] was inactive.

Take `OCC(CO)(CBr)CBr`: the Potency result in [1], in [2], in [3], in experiment [4], in experiment [6] and in experiment [7] was “inactive” throughout. In addition, the Potency entry in experiment [8] and in [10] was “inactive” in each case. Also, the call in [5] and in experiment [9] was inactive.

Consider `O=c1[nH]c(=O)n([C@H]2C[C@H](O)[C@@H](CO)O2)cc1Br`, for which the Potency entry in experiment [1], in experiment [3], in experiment [6], in [7] and in experiment [8] was “inactive” throughout. The Potency in [2] was 7.81 µM (active) and 10.6 µM (active).

On to `Cc1occc(=O)c1O`, for which the Potency entry in experiment [1] was “inactive and 50.9 µM (active)”. Besides, the Potency result in experiment [2], in [3], in [6], in experiment [7] and in [8] was “inactive” in each case. Besides, the outcome in [9] was inactive.

Consider `OC[C@H]1O[C@@](CO)(O[C@H]2O[C@H](CO)[C@@H](O)[C@H](O)[C@H]2O)[C@@H](O)[C@@H]1O`, for which the Potency entry in experiment [1], in experiment [2], in [3], in experiment [4], in [7] and in [8] was “inactive” in each case. For the same molecule, the Potency entry in experiment [10] was “inactive”. In addition, the call in experiment [5] and in experiment [9] was inactive.

Regarding `CN(C)CCCN`, the Potency result in [1], in experiment [2], in experiment [3], in [4], in experiment [6] and in experiment [7] was “inactive” throughout. The Potency result in experiment [8] is “inactive”. Further, the molecule was called inactive in [5] and in [9].

On to `OCCOCCOCCO`, for which the Potency result in experiment [1], in experiment [2], in experiment [3], in experiment [4], in [6] and in [7] was “inactive” in each case. In [8], the Potency entry was “inactive”. The result in experiment [5] and in [9] was inactive.

Take `c1ccc2c(c1)ccc1ccccc12`: the Potency entry in experiment [1], in experiment [2], in experiment [3], in [4], in [7] and in experiment [8] was “inactive” each time. Also, the Potency result in experiment [10] is “inactive”. The call in experiment [5] and in experiment [9] was inactive.

Consider `O=C(O)CC(C(=O)O)C(CC(=O)O)C(=O)O` (stereo not given), for which the Potency entry in [1], in [2], in experiment [3], in [7] and in [8] was “inactive” throughout. Moreover, the Potency in [6] is 268 nM (active) and inactive. For the same molecule, in experiment [9], the call was inactive.

As for `CC(=O)Nc1ccccc1`, the Potency entry in [1], in [2], in [3], in experiment [6], in [7] and in experiment [8] was “inactive” in each case. Besides, the molecule was called inactive in experiment [9].

As to `O=C(O)CCCCCCCCCCC(=O)O`, in experiment [1], the Potency result was “inactive and 1 nM (active)”. Further, the Potency entry in [2], in experiment [3], in experiment [6], in [7] and in [8] was “inactive” in each case. Also, the molecule was called inactive in experiment [9].

As to `C=CCNC(N)=S`, the Potency entry in experiment [1], in [2], in experiment [3], in [6], in experiment [7] and in [8] was “inactive” in each case. For the same molecule, the outcome in [9] was inactive.

Turning to `O=C(Oc1ccccc1)c1ccccc1`, the Potency entry in [1], in experiment [2], in experiment [3], in [4], in experiment [6] and in experiment [7] was “inactive” each time. In addition, the Potency result in experiment [8] and in experiment [10] was “inactive” each time. The molecule was classed as inactive in [5] and in experiment [9].

As to `O=C(O)CCCC[C@@H]1SC[C@@H]2NC(=O)N[C@@H]21`, the Potency result in [1], in experiment [2], in [3], in experiment [4], in experiment [6] and in experiment [7] was “inactive” in each case. The Potency entry in [8] and in [10] was “inactive” throughout. Also, the outcome in experiment [5] was inactive.

In the case of `Cc1cccnc1`, the Potency result in experiment [1], in experiment [2], in [3], in experiment [4], in [6] and in [7] was “inactive” throughout. Further, the Potency entry in [8] and in experiment [10] was “inactive” each time. The result in experiment [5] and in experiment [9] was inactive.

On to `Cc1cccc(O)c1`, for which the Potency result in [1], in experiment [2], in experiment [3], in experiment [4], in experiment [7] and in experiment [8] was “inactive” in each case. For the same molecule, the result in [5] and in experiment [9] was inactive.

`O=C(CC(C(=O)OC1CCCCC1)S(=O)(=O)O)OC1CCCCC1` (stereo not given): the Potency result in experiment [1], in [2], in experiment [3], in [4], in experiment [6] and in experiment [7] was “inactive” in each case. Moreover, the Potency result in [8] is “inactive”. For the same molecule, the molecule was called inactive in experiment [5] and in experiment [9].

Turning to `O=C1CCC(N2C(=O)c3ccccc3C2=O)C(=O)N1` (stereo not given), the Potency result in experiment [1], in experiment [2], in experiment [3], in experiment [6], in [7] and in experiment [8] was “inactive” each time.
